According to PubChem BioAssay AID652208 (Broad Institute, 2013):
Entries with a potency or affinity are not part of this list. The source made the active and inactive calls.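 The calls were made as follows: active = Loss of cell signal with fitted half-effect dose at or below twice the top valid tested dose; inconclusive = Poor fit, or flat fit from -70 to -30 percent; inactive = Half-effect above limit, rising signal, or flat within 30 percent.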

Assay: HEK293T cell cytotoxicity, dose response, cytotoxicity control for HIV Vif inhibitor project, cherry-picks (AID 652208)
Details: HEK293T viability, CellTiter-Glo luminescence, 24 h; series mostly up to 26 µM

SMILES | outcome
O=C(CCN1CCOCC1)Nc1ccc(Cl)cc1 | inactive
c1ccc(-c2cn3nc(-c4ccccc4)c(-c4ccccc4)nc3n2)cc1 | inactive
Cc1ccc2c(c1)N(CC(=O)NCC1CCCO1)C(=O)C(C(C)C)O2 (stereo not drawn) | inactive
Cc1c(NC(=O)c2cc3ccccc3oc2=O)c(=O)n(-c2ccccc2)n1C | inactive
COc1cc(C(=O)NCCc2cn3ccc(C)cc3n2)cc(OC)c1OC | inactive
COc1ccc(C(=O)Nc2c(Cl)cc(Cl)cc2C(=O)N2CCOCC2)cc1 | inactive
CCOc1nc(N2CCCCC2)nc(-n2cc(-c3ccccc3)nn2)n1 | inactive
CCN(CC)c1ccc2cc(-c3nnc(-c4ccccc4)o3)c(=O)oc2c1 | inactive
COc1cc(-c2cnc3c(NC=O)cc(-c4cccc(NC(C)=O)c4)cn23)cc(OC)c1OC | inactive
COc1ccc(N=C2NC(=O)S/C2=C\c2ccc(N(C)C)cc2)cc1 | inactive
COc1ccc(S(=O)(=O)Nc2cc3c(C(C)=O)c(C)oc3c3ccccc23)cc1 | inactive
Cc1c(NC(=O)CC(O)(C(F)(F)F)C(F)(F)F)c(=O)n(-c2ccccc2)n1C | inactive
COc1ccc(Br)cc1C(=O)Nc1ccc(N2CCCC2)cc1 | inactive
N#CC(C(=O)NCCc1ccccc1)c1nc2ccccc2nc1N1CCOCC1 (stereo not drawn) | inactive
COc1ccc(C(=O)Nc2cc(OC)c(NC(=O)Nc3ccccc3)cc2OC)cc1 | inactive
O=C1c2ccccc2C(Nc2ccc(S(=O)(=O)N3CCOCC3)cc2)N1c1ccccn1 (stereo not drawn) | inactive
C=CCNc1sc(C(=O)c2ccc(Br)s2)c(N)c1C#N | inactive
O=c1[nH]c(=O)n(Cc2ccco2)c2c1C(C(F)(F)F)(C(F)(F)F)N=C(c1ccco1)N2 | inactive
COc1cc(OC)cc(C(=O)N[C@H](C(=O)Nc2ccc3c(c2)OCO3)C(C)C)c1 | inactive

SMILES | outcome
O=C(c1cc(-c2ccccc2O)on1)N1CCCCCC1 | inactive
O=C(CCNC(=O)c1ccco1)Nc1ccc(OC(F)(F)F)cc1 | inactive
C[C@@H]1CN([C@H](C)CO)C(=O)CCCn2cc(nn2)CO[C@H]1CN(C)C(=O)c1ccccc1 | inactive
CCN1C(=O)NC(c2ccccc2)C1=O (stereo not drawn) | inactive
N#Cc1c(C(F)(F)F)cc(-c2ccco2)nc1SCc1ccncc1 | inactive
CCOc1ccc(S(=O)(=O)NCc2ccccn2)cc1NC(=O)c1ccccc1 | inactive
CCN1CCc2c(sc(N)c2C(N)=O)C1 | inactive
COc1cc(Nc2nc3ccccc3n3nnnc23)cc(OC)c1OC | inactive
COc1ccc(-c2nc(CS(=O)(=O)CC(=O)NCCc3ccccc3)c(C)o2)cc1 | inactive
COc1ccc(OC)c(NC(=O)c2nc(-c3ccccc3)oc2C)c1 | inactive
Cc1ccc(C(C)C)c(OCC#CCN2CCOCC2)c1 | inactive
COc1ccc(CC(=O)Nc2ccc(-c3noc(-c4cc(OC)c(OC)c(OC)c4)n3)cc2)cc1 | inactive
CCOc1ccc2c(C)c(C(=O)O)oc2c1OCC | inactive
Cc1nnc2ccc(-c3ccc(NS(=O)(=O)c4ccc(F)cc4F)cc3)nn12 | inactive
O=S(=O)(Nc1nc2ccccc2nc1NCc1ccco1)c1ccc(Cl)cc1 | inactive
COc1ccc(-c2cc(C(=O)Nc3ccc4c(c3)OCO4)no2)cc1 | inactive
Cc1ccc(C(=O)NC(CCc2ccccc2)C(=O)O)cc1 (stereo not drawn) | inactive
COc1ccccc1Nc1nnc(C)c(=O)[nH]1 | inactive
Cc1cc(/C=C2\NC(=S)N(C)C2=O)ccc1N1CCCC1 | inactive
